# Source: PubChem BioAssay
# A1 inhib: A1 inhibition. 21,000 compounds, 0.51% hits. caspase activation, % (concentration not given with the values). MEF A1-2A-BIM cells, caspase-Glo luminescence, 3 h; percent of clofoctol signal, DMSO as zero;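 active = most replicate scores above 10, or exactly half above 10 with mean activity above 10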;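 note: effector caspase 3 and 7 activity cleaving a DEVD luciferin substrate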
# * hit, by the source's call. Shown is part of a subset that was picked to be rich in hits.
SMILES,A1 inhib
Cc1cc(C)cc(NC(=O)CN2C=NS(=O)(=O)c3ccccc32)c1,0.8
O=C(Nc1cc(C(=O)Nc2ccccc2O)cc(C(=O)Nc2ccccc2O)c1)c1ccccc1,-0.7
CN1C(=O)CC(c2ccccc2)S(=O)(=O)c2ccccc21 (centres undefined),1.3
CCOc1cc2[nH]c(=O)n(CCC(=O)NC3CCCCC3C)c(=O)c2cc1OCC (centres undefined),0.3
C[C@H]1CN([C@@H](C)CO)C(=O)c2cc(NS(=O)(=O)c3cccs3)ccc2O[C@H]1CN(C)C(=O)Nc1ccccc1,0.2
Cc1c(O)cc(O)c2c1OC(c1ccccc1)CC2=O (centres undefined),0.3
Cc1ccc(C(=O)N/C(=C\c2cn(-c3ccccc3)nc2-c2ccccc2)C(=O)O)cc1,1.2
COc1ccc(/C=c2/[nH]/c(=C\C(=O)c3ccccc3)c(=O)[nH]c2=O)cc1OC,7.5
CCOC(CCn1c(SCc2cccc(F)c2)nc2ccccc2c1=O)OCC,1.1
CCc1ccc(Oc2c(C(F)(F)F)oc3c(CN4CCCCC4)c(O)ccc3c2=O)cc1,-0.5
CC1(C)CC(=O)/C(=C/c2ccccc2)C(C)(C)N1,1.8
CN(C)CCN(C(=O)C1CCCCC1)c1nc2ccc(Br)cc2s1,-1.1
O=C(Cn1c(=O)c2cccn2c2ccccc21)NC1CCCc2ccccc21 (centres undefined),0.6
COc1ccc(N2CCN(c3c(S(=O)(=O)c4ccccc4)cnc4ccc(Cl)cc34)CC2)cc1,0.3
N/C(CS(=O)(=O)Cc1cccc(C(F)(F)F)c1)=N\O,0.6
CCSc1nnc(NC(=O)CCC(=O)OC2CCC(C)C(C)C2)s1 (centres undefined),-0.5
O=C(CCCOc1ccc(Cl)cc1Cl)Nc1nccs1,-0.2
CCC(C)[C@H]1C(=O)O[C@H](C(C)C)C(=O)N(C)[C@@H](C(C)C)C(=O)O[C@H](C(C)C)C(=O)N(C)[C@@H](C(C)C)C(=O)O[C@H](CC(C)C)C(=O)N1C (some centres undefined),44.9*
COC(=O)Cn1c(=N)n(C)c2ccccc21,-0.5
O=C(CCn1c(=S)[nH]c2ccsc2c1=O)NCCc1ccc(Cl)cc1,-0.2
COc1ccc2[nH]c3c(=O)n(Cc4ccc(C(=O)NCCc5ccc(C)cc5)cc4)c(=S)[nH]c3c2c1,111.9*
Cc1ccc2n1CCn1cc(-c3ccccc3)cc1-2,0.2
O=C(O)C1CC(=O)N(Cc2ccccc2)C1c1ccccc1 (centres undefined),0.3
Cc1ccc(S(=O)(=O)c2cn(Cc3cccc(Cl)c3)c3cc4c(cc3c2=O)OCO4)cc1,-0.7
COc1cc2c(N3C(=O)CCC3=O)c3c(=O)oc(C)cn3c2cc1OC,-0.1
SMILES,A1 inhib
COc1ccc(CC(N)C(=O)N[C@H]2[C@@H](O)[C@H](n3cnc4c(N(C)C)ncnc43)O[C@@H]2CO)cc1 (some centres undefined),58.0*
N#CC(C(=O)c1cccc(C(F)(F)F)c1)=C1SCCCCS1,0.2
Cn1nc(C(C)(C)C)cc1C(=O)NCc1ccc(-c2cccs2)cc1,-1.6
CSc1nc(Nc2cccc(C(F)(F)F)c2)cc(C(F)(F)F)c1C#N,0.9
OC(CN1CCN(c2cccc(Cl)c2)CC1)Cn1c2ccccc2c2ccccc21 (centres undefined),-0.4
Cc1ccc(NC(=O)c2ccc3c(=O)n(Cc4ccco4)c(=S)[nH]c3c2)cc1Cl,1.8
CSC(SC)=C(C#N)C(=O)c1cccc(C(F)(F)F)c1,47.7*
COc1ccc(CCNC(=S)NC(=O)c2ccc(Cl)cc2Cl)cc1OC,-1.3
CCOC(=O)c1cc(-c2ccccc2)sc1NC(=O)CCN1CCN(CC)CC1,11.6*
O=C(Cn1cnc2c(nnn2-c2cccc(Cl)c2)c1=O)OCc1ccccc1,-0.5
O=C1Cc2c([nH]c3ccc([N+](=O)[O-])cc23)-c2ccccc2N1,10.0*
CCN(CC)S(=O)(=O)c1ccccc1/C=N/O,-0.4
Cc1c(C(=O)Nc2ccccc2)cc(-c2ccccc2)n1-c1ccccc1,1.1
C[C@H](CO)N1C[C@H](C)[C@H](CN(C)C(=O)Nc2ccc(C(F)(F)F)cc2)Oc2ccc(NS(=O)(=O)c3cccs3)cc2C1=O,11.7*
CCOC(=O)C(C)n1cnc2c(cnn2-c2ccc(F)cc2)c1=O (centres undefined),-0.5
Cc1nn(-c2ccccc2)nc1CNC(=O)c1ccc(N(C)C)cc1,0.4
Cc1cc(C)cc(NC(=O)Cn2c(=O)c3cccn3c3ccccc32)c1,55.7*
Cc1cc(C)cc(NC(=O)CN2C(=O)CCc3ccccc32)c1,10.9*
Nc1ncnc2c1c(I)cn2C1OC(CO)C(O)C1O (centres undefined),25.7*
CC(SCc1ccccc1)C(=O)Nc1cccnc1 (centres undefined),0.0
